Here are results for five compounds from PubChem BioAssay (NCATS).

Where “and” joins values, the source holds several entries; their conditions need not be identical. Equal entries are not always repeated.

Test [1] can be described thus: qHTS profiling for inhibitors of Plasmodium falciparum (3D7) proliferation (AID 743322).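 Also: infected erythrocytes exposed to compound for 72 h before lysis; 100% = DMSO vehicle wells and 0% = 0.29 µM artemisinin.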 Particulars: P. falciparum 3D7 proliferation; at 28.7 µM (top of the series). An outline of the steps: (§1)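 Parasite DNA was quantified by SYBR Green I fluorescence (ex 485, em 535 nm) after overnight lysis in saponin/Triton buffer at room temperature. Cultures at 0.3% parasitemia and 2.5% hematocrit were first exposed to compound for 72 h at 37 C; signals were normalised to artemisinin (0.29 uM) and vehicle wells.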
On the technique in general: In qHTS, concentration-response curves come from the screen itself.

Test [2] in a line: qHTS profiling for inhibitors of Plasmodium falciparum (DD2) proliferation (AID 743323). Particulars: lower = more inhibition; at 28.7 µM (top of the series). The method, boiled down: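 Parasite DNA quantified by SYBR Green fluorescence (ex 485, em 535 nm) after saponin/Triton lysis and overnight dark incubation. Cultures: 0.3% parasitemia, 2.5% hematocrit, 72 h, 37 C; data scaled between DMSO and 0.29 uM artemisinin.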

Test [3] in a line: qHTS profiling for inhibitors of Plasmodium falciparum (HB3) proliferation (AID 743324).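 Also: 100% = DMSO vehicle wells and 0% = artemisinin-treated control wells.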 The note with it: Plasmodium falciparum HB3 blood-stage proliferation; at 28.7 µM (top of the series). The method, boiled down:
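SYBR Green fluorescence (485 ex/535 em) of lysed cultures, incubated overnight at room temperature in the dark, quantifies parasite DNA. Infected erythrocytes at 0.3% parasitemia and 2.5% hematocrit were exposed 72 h; values normalized to DMSO and 0.29 uM artemisinin controls.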

The nature of test [4]: qHTS profiling of the MIPE4 collection as inhibitors of Plasmodium falciparum (DD2) proliferation (Rep 2) (AID 743346). Particulars: P. falciparum Dd2 in erythrocytes, SYBR Green DNA, 72 h; at 28.5 µM (top of the series) unless noted. An outline of the steps: as §1
The nature of test [5]: qHTS profiling of the MIPE4 collection as inhibitors of Plasmodium falciparum (HB3) proliferation (AID 743347).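 Also: plate controls were DMSO vehicle wells for no effect and artemisinin wells for full effect.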 Particulars: P. falciparum HB3 in erythrocytes, SYBR Green DNA, 72 h; at 28.5 µM (top of the series) unless noted. The method, boiled down:
as §1

Test [6] in a line: High-throughput drug toxicity screening in the BPDCN cell line Cal-1 (AID 1224825). The note with it: Cal-1 BPDCN cell viability, qHTS; at 45.8 µM (top of the series) unless noted. The method, boiled down: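 Viability of the BPDCN line Cal-1 is measured as ATP-based luminescence (CellTiter-Glo) following 48 h incubation with compounds. Percent activity uses DMSO-treated wells as 100% and 9.2 uM bortezomib as 0%.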

A short description of test [7]: qHTS profiling of the MIPE4 collection as inhibitors of Plasmodium falciparum (3D7) proliferation (AID 743344).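 Also: scaled between DMSO vehicle wells and 0.29 µM artemisinin as full inhibition.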 The note with it: P. falciparum 3D7 in erythrocytes, SYBR Green DNA fluorescence, 72 h; at 28.5 µM (top of the series) unless noted. The method, boiled down:
as §1

Test [8] is described as follows: qHTS profiling of the MIPE4 collection as inhibitors of Plasmodium falciparum (DD2) proliferation (AID 743345). The note with it: P. falciparum Dd2 in erythrocytes, SYBR Green DNA, 72 h; at 28.5 µM (top of the series) unless noted. The method, boiled down: as §1

`Cn1c2cc(S(C)=O)sc2c2cnn(Cc3cccc(N)c3)c(=O)c21` (centres undefined): the remaining parasite growth % (stronger effect = lower value) in test [1] was 83.6% and 85.6%. Also, in test [2], the activity, percent of control is 95% and 94.7%. Besides, the remaining proliferation (% of control), lower = more inhibition in test [3] was 53.2% and 65.3%. Besides, in test [4], the parasite growth, % of control (lower = inhibition) came out at 77%. This compound had a growth, % of control in test [5] of 367%. In test [6], this compound displayed a viability (% of control) of 100%.

`CC[C@H](CO)Nc1nc(NCc2ccccc2)c2ncn(C(C)C)c2n1` yielded a remaining proliferation (% of control), lower = more inhibition in test [3] of 19.5%. The same compound had a parasite growth, % of DMSO control in test [7] of 20%. The compound further yielded a viability (% of control) in test [6] of 29.5%.

On to `O=C(Cc1ccc(-c2ccc(OCCN3CCOCC3)cc2)cn1)NCc1ccccc1`, for which the parasite growth, % of DMSO control in test [7] is 20.6%. In test [8], this compound had a parasite growth remaining, % of DMSO control (lower = more inhibition) of 20.2%. The compound further came in with a parasite growth, % of control (lower = inhibition) in test [4] of 27.1%. Moreover, the growth, % of control in test [5] worked out at 11.9%. The viability (% of control) in test [6] was found to be 9.81%.

Regarding `C[C@]12CC[C@H](O)CC1=CCC1C2CC[C@]2(C)C(n3cnc4ccccc43)=CCC12` (some centres undefined), the parasite growth, % of DMSO control in test [7] was found to be 6.89%. This compound yielded a parasite growth remaining, % of DMSO control (lower = more inhibition) in test [8] of 72.8%. The compound also came in with a parasite growth, % of control (lower = inhibition) in test [4] of 21.9%. For the same compound, in test [5], the growth, % of control is 9.11%. The compound further yielded a viability (% of control) in test [6] of 91.9%.

As to `Cc1cc(CN2CCN(c3c(Br)cnc4nc(-c5ccc(N6CCN(C)CC6)cc5)[nH]c34)CC2)no1`, in test [7], the parasite growth, % of DMSO control stood at 15.7%. In test [8], the parasite growth remaining, % of DMSO control (lower = more inhibition) came out at 6.44%. Moreover, the parasite growth, % of control (lower = inhibition) in test [4] came out at 25.8%. The compound also displayed a growth, % of control in test [5] of 4.61%. In addition, the viability (% of control) in test [6] was found to be 2.79%.
